Screens as filed in PubChem BioAssay.
HT1080 IDH1KD tx – HT-1080 IDH1 knockdown cell toxicity (counter line); HT-1080 IDH1 knockdown viability, ATP luminescence, 48 h; Potency, µM (series often up to 46.1 µM), inactives show at the top dose activity, negative = toxicity, usual class: cytotoxic; hit rate 2% among 360,000;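 also: potency is read from the fitted curve at half-maximal effect; 0% = DMSO wells and -100% = cell-free medium wells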
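Luminescent ATP read-out (CellTiter-Glo, 10 min at room temperature) after 48 h compound exposure at 37 °C gave viability of IDH1-knockdown HT-1080 cells. Activity was normalised to DMSO and cell-free wells, then fitted as concentration-response curves.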
HT1080NT lethal – kills 2HG-producing HT-1080-NT fibrosarcoma cells | HT-1080-NT fibrosarcoma viability, CellTiter-Glo ATP luminescence, 48 h | Potency, µM (titrated, usually from 46.1 µM), inactives show at the highest dose activity, negative = less viability, usual class: cytotoxic | hit rate 1.6% among 360,000;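 also: NT is the 2HG producing partner of a matched IDH1 knockdown line; potency is read from the fitted curve at half-maximal effect; 0% = DMSO-treated cells and -100% = media-only wells without cells; nearly all actives have a fitted effect of over 55% in size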
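Compounds were tested in concentration-response format on HT-1080-NT cells for 48 hours at 37 degrees C. Cell viability came from CellTiter-Glo luminescence; curves were classified by r2, response magnitude and activity.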
IL-1B inflam inh – inflammasome signaling inhibition, IL-1 beta readout; THP-1 LPS/ATP IL-1B secretion, AlphaLISA, 16 h; hits give low values; activity change, % at 57.5 µM; hit rate 4.7% among 360,000; in the data active = activity change below about -50%; inconclusive = mostly about -30% to -49%
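THP-1 cells pretreated 1 hr with compounds (up to 57.5 uM final), then stimulated with LPS (250 ng/mL final) plus ATP (1.25 mM final); secreted IL-1B measured by AlphaLISA after 16 hr, decreased signal indicating inhibition.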
KB-3-1 cytotox – KB-3-1 parental cell cytotoxicity. KB-3-1 viability, CellTiter-Glo ATP luminescence, 72 h. Potency, µM (doses to about 46.1 µM), most hits filed as cytotoxic. hit rate 1.4% among 400,000. AID 1347075; also: potency is read from the fitted curve at half-maximal effect; nearly all actives have a fitted effect of over 60% in size
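Here the drug-naive KB-3-1 line serves as comparator for MDR sub-line selectivity; cells received compound titrations, 72 h at 37 °C, then CellTiter-Glo readout.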
KB-V1 cytotox – KB-V1 MDR subline cytotoxicity; KB-V1 MDR cells viability, CellTiter-Glo, 72 h; Potency, µM (titrated, usually from 46.1 µM), usual class: cytotoxic; AID 1347076; hit rate 3.4% among 400,000; also: potency is read from the fitted curve at half-maximal effect; nearly all actives have a fitted effect of over 60% in size
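KB-V1, DMEM (no phenol red) + 10% FBS; cpd pin-transferred, titration series; 72 h, 37 degrees C; CellTiter-Glo, luminescence. Data normalized, curve-fit.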
Starred values were filed as active, the others as inactive; i = inactive; ? = inconclusive; . = no result given; [ ] = dose if it differs, or a comment. Only some compounds are listed: those with a hit (about 8.8% of all), similar ones and a draw of the others. Unless noted, calls follow the shape of the dose curve; as a rule, active = well fitted curve in the direction sought with a large enough effect; inconclusive = small, poorly fitted or top-dose-only effect, or another doubt; inactive = no such curve, though single readings can be large; an effect the other way counts as inactive or inconclusive. Unless noted, % is scaled to controls: 0 for no effect and ±100 for the full control effect.

SMILES | HT1080 IDH1KD tx | HT1080NT lethal | IL-1B inflam inh | KB-3-1 cytotox | KB-V1 cytotox
COc1ccccc1NC(=O)CSC1=NCCN1 | 6.0% | -7.1% | 2.0 | i | i
COc1ccc2[nH]c3c(N4CC(C)OC(C)C4)ncnc3c2c1 (stereo not drawn) | -2.1% | -15.0% | -17.2 | i | i
CSc1cccc(-c2nnc(NC(=O)c3cccc(N4C(=O)CCC4=O)c3)o2)c1 | -16.6% | -2.0% | -8.6 | i | i
Cc1cc(C)nc(SCC(=O)Nc2ccc(S(=O)(=O)NC(C)(C)C)cc2)n1 | ? | -12.2% | 4.7 | i | 20.6µM*
COc1cccc(-n2cnc3scc(-c4cccs4)c3c2=O)c1 | 3.0%[9.24 µM] | -3.4% | -64.4* | i | ?
CC1CCN(CCCOc2ccc(Br)cc2Cl)CC1 | -29.2% | -18.5% | -59.8* | i | ?
CCOC(=O)N1CCN(Cc2nc3cc(NC(=O)C(C)C)ccc3n2C)CC1 | 22.1% | 23.2% | 21.3 | i | i
C/C(=N\NC(=O)c1cc2ccccc2cc1O)c1ccc2c(c1)OCO2 | -19.6% | -5.0% | 9.1 | ? | ?
CCOC(=O)c1nnn(-c2ccc([N+](=O)[O-])cc2[N+](=O)[O-])c1C | ? | ? | ? | 23.1µM* | i
Cc1nc(CC(=O)c2c(C)cc(O)cc2O)cs1 | -24.7% | -14.6% | -18.9 | 20.6µM* | 20.6µM*
O=C(CS(=O)c1ccc(C(F)(F)F)cc1[N+](=O)[O-])Oc1ccc(Cl)cc1 (stereo not drawn) | ? | ? | -97.5* | ? | i
COc1ccc(-c2ccnc3nc(N4CCN(c5ccccc5)CC4)nn23)cc1 | -12.1% | 0.8% | -10.5 | ? | 20.6µM*
CCOC(=O)C1(Cc2cccc(OC)c2)CCN(Cc2cccc(OCC)c2O)CC1 | -12.7% | ? | -89.8* | i | i
c1ccc2c3c([nH]c2c1)C(C1CCCCC1)N(Cc1ncc[nH]1)CC3 (stereo not drawn) | -17.4% | -25.9% | -87.5* | i | i
O=C(Nc1cc(-c2nc3ncccc3o2)ccc1Cl)c1cccs1 | -13.6% | -12.1% | i | i | ?
CCOC(=O)C1=C(O)CSC1=Nc1cccc2ccccc12 | -3.1% | 1.3% | -1.2 | i | 23.1µM*
CC1(C)CC(=O)C2=C(C1)OC1=C(C(=O)CC(C)(C)C1)C2c1ccc(O)cc1O | 5.01µM* | 5.62µM* | -104.4* | i | i
C=CCN1CC(c2nc3ccccc3n2Cc2ccccc2)CC1=O (stereo not drawn) | -2.4% | -0.9% | -7.9 | i | 11.6µM*
COc1cccc(-c2nc(SC(C(C)=O)C(=O)N(C)C)c3c(=O)n(C)c(=O)n(C)c3n2)c1 (stereo not drawn) | . | . | . | i | i
C=CCn1c(CSCc2ccc(Cl)cc2Cl)nnc1SCC(=O)Nc1ccc(C(=O)O)cc1 | -3.5% | 2.0% | 28.5 | i | i
CC(C)(C)NC(=O)CON=C1c2ccccc2-c2ccccc21 | -0.8% | -0.9% | ? | i | 16.4µM*
Fc1ccc2nc(Nc3nc4c(F)cccc4s3)sc2c1 | ? | -29.4% | 0.0 | i | ?
NC(CCc1ccccc1)c1csc(Nc2ccc(C(F)(F)F)cn2)n1 (stereo not drawn) | ? | -27.9% | -27.8 | i | i
COC(=O)COc1ccc(S(=O)(=O)Nc2ccccc2SC)cc1 | -0.2% | -0.2% | 36.3 | i | i
N#CCCN(Cc1cccnc1)C(=S)NC1CC2C=CC1C2 (stereo not drawn) | 0.4% | 0.8% | 23.6 | i | i
SMILES | HT1080 IDH1KD tx | HT1080NT lethal | IL-1B inflam inh | KB-3-1 cytotox | KB-V1 cytotox
CC(=O)OCC1OC(n2ccc3ccccc32)C(OC(C)=O)C(OC(C)=O)C1OC(C)=O (stereo not drawn) | 21.7% | 17.8% | 0.8 | i | i
COc1ccccc1CNC(=O)Cn1c(-c2ccc(F)cc2)cc(C(C)=O)c1C | . | . | . | i | i
O=C1/C(=C\c2ccc3ccccc3c2)CCCc2ccccc21 | 13µM* | ? | 5.6 | 5.17µM* | 7.31µM*
CCOc1ccc(OCC)c(NC(=O)CN(C)S(=O)(=O)c2ccc3nc(C)sc3c2)c1 | 3.2% | 6.7% | -50.4* | i | ?
Cc1ccc(C(=O)CSc2nnc(-c3ccccc3)n2-c2ccccc2)cc1 | . | . | . | i | ?
O=C(Cc1ccccc1)Nc1ccc2[nH]ncc2c1 | -22.0% | -14.6% | -58.4* | i | i
O=C(NC(=S)Nc1ccccc1Br)c1ccc2c(c1)OCO2 | 2.2% | 6.5% | 11.7 | . | .
COc1ccccc1/C=C/C=N/N1CCN(Cc2ccc(Cl)cc2)CC1 | ? | 0.5% | ? | i | i
NC(=O)/C=C\C(=O)Nc1cccc(C(F)(F)F)c1 | 10µM* | ? | -104.8* | i | i
CC(C)Cn1cnc2c(SCc3ccccc3F)nc(N)nc21 | -13.5% | -3.2% | -12.5 | i | ?
COc1cccc(CN(C)C(=O)CSc2nc3ccccc3[nH]2)c1OC | 0.5% | 1.3% | 7.0 | i | 16.4µM*
Cc1cc(C)c2nc(NNC(=O)c3ccc(S(=O)(=O)N4CCc5ccccc5C4)cc3)sc2c1 | 6.51µM* | ? | 104.8 | ? | i
CCCCCCN1C[C@H](n2cc(COC(=O)c3ccccc3)nn2)[C@@H](O)C[C@@H]1c1ccc(Cl)cc1 | ? | ? | -14.5 | ? | 20.6µM*
COc1ccc(/C=C/C(=O)C23CC4CC(CC(C4)C2)C3)cc1CN1CCOCC1 | ? | ? | -188.9* | i | ?
COc1cc(NC(=O)Cn2c(=O)ccc3cc(S(=O)(=O)N4CCCC4)ccc32)cc(OC)c1 | . | . | . | i | i
Cc1ccc(/C=N/Nc2ccc(C(=O)O)cc2)o1 | -10.8% | 0.7% | 37.7 | i | i
CCCn1c(=O)c(C(=O)Nc2ccccc2C)c(O)c2ccccc21 | 24.5% | 0.8% | 12.6 | i | 20.6µM*
Cc1ccc(Nc2nc3ccccc3s2)c(C)c1 | -22.3% | -10.2% | -61.6* | i | i
C=C(C(=O)c1ccccc1)C(CC(=O)c1ccccc1)c1ccccc1 (stereo not drawn) | 11.6µM* | ? | -95.0* | ? | ?
Cc1cc(NC(=O)C(C)SCC(=O)Nc2ccccc2C(C)(C)C)no1 (stereo not drawn) | 9.1% | 10.5% | 19.1 | i | i
O=C(c1ccco1)N(Cc1ccc([N+](=O)[O-])cc1)c1ccc(Cl)cc1 | ? | -19.3% | -1.9 | i | ?
COc1ccc(/C=C(/NC(=O)c2ccc(OC)c(OC)c2)C(=O)NCCCn2ccnc2)cc1 | 2.0% | 8.4% | 4.2 | i | ?
